Reference: PubChem BioAssay (NCATS)
Results filed as inconclusive are left out. A call without a number means that no potency is given here. Calls of active or inactive are those of the source. The call rests on the fitted dose curve; in most records, active means well fitted inhibition curve with a large enough effect; inconclusive means small, poorly fitted or top-dose-only effect; inactive means flat fitted curve, though single readings scatter.

experiment: qHTS for Inhibitors of Plasmodium falciparum (HB3) proliferation (AID 504318); further: nearly all actives have a fitted effect of over 60% in size; conditions: P. falciparum HB3 in erythrocytes, SYBR Green DNA, 72 h; series mostly up to 7.21 µM
Summary of the method: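 Parasite growth measured as SYBR Green DNA fluorescence (ex 485, em 535 nm) after overnight lysis following 72 h culture at 37 °C, 0.3% parasitemia, 2.5% hematocrit. Values normalized against DMSO and 0.29 uM artemisinin controls, with plate-stack correction.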
Potency means the concentration at half of the fitted maximal effect.

| SMILES | Potency |
| --- | --- |
| C=CCNC(=O)N1C2=NC(C(=O)OC)=C(C(=O)OC)[C@@H]3N(Cc4ccccc4)c4ccccc4[C@]23C[C@H]1C(=O)OC | 3160 nM (active) |
| COC(=O)CCC(=O)OC1(C)C(=O)C=C2C=C(C3CC3)N(C(CO)CO)C=C2C1=O (configuration not stated) | inactive |
| COCC(=O)N1CCc2nc(COc3ccccc3)c3c(c2C1)CO[C@@H](C)C3 | inactive |
| COC(=O)C1=C(C(=O)OC)[C@@H]2N(Cc3ccccc3)c3ccccc3[C@@]23C[C@@H](C(=O)OC)N(S(=O)(=O)c2ccc(C#N)cc2)C3=N1 | 1690 nM (active) |
| C=CCOC(=O)C(C(C)=O)[C@@H](NC(=O)OC)c1cccc(C(F)(F)F)c1 (some centres not stated) | inactive |
| CCCCCCC(=O)Cc1cc(OC)c(OC)cc1C=C(C(=O)OCC)C(=O)OCC | inactive |
| COC(=O)N1C2CC(=O)O[C@@H]3c4cc5c(cc4[C@]1(C)[C@@]3(Br)c1ccccc12)OCO5 | 1900 nM (active) |
| CCN1C(=O)N(S(=O)(=O)c2ccc(C)cc2)[C@@H](c2ccccc2)C(C(=O)OC)=C1C | inactive |
| COC(=O)C1=C(C(=O)OC)[C@@H]2N(Cc3ccccc3)c3ccccc3[C@@]23C[C@@H](C(=O)OC)N(S(=O)(=O)c2ccc(Br)cc2)C3=N1 | 1690 nM (active) |
| COC(=O)CCCC1=CC2=C(c3ccccc3)C(=O)C(C)(OC(=O)C3CCCC3)C(=O)C2=CN1CC(C)C (configuration not stated) | inactive |
| CCOC(=O)CN1C(=O)N[C@@H](c2cccc(C(F)(F)F)c2)C(C(=O)OC)=C1C | inactive |
| CCOC(=O)CN1C(=O)N(CC)C(C)=C(C(=O)OC)[C@@H]1c1ccccc1 | inactive |
